# According to PubChem BioAssay (NCI):
# The panel holds about 79,000 compounds, 15% with a hit somewhere; the sample as a whole holds those more often. A number with no mark means an inactive call. The source made the active and inactive calls. Cut-off read from the data, not from the text of the source: active = growth inhibition above about 70%; inactive = the rest.
# Legend:
# [1] = NCI Yeast Anticancer Drug Screen. Data for the rad50 strain (AID 155);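 note: 0% = growth of vehicle-only cultures of the same strain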; conditions: S. cerevisiae rad50 strain growth inhibition; at 50.0 µM; active compounds read high
# Method in brief: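 Vehicle-treated cultures provide the reference for the growth inhibition reported for compound-exposed, repair-deficient yeast.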
# [2] = NCI Yeast Anticancer Drug Screen. Data for the mec2-1 strain (AID 157); conditions: S. cerevisiae mec2-1 strain, at 50.0 µM, active compounds read high
# Method in brief: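 Compounds were applied to mec2-1 yeast cells. Their growth was then compared with that of vehicle-treated cultures to give growth inhibition.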
# [3] = NCI Yeast Anticancer Drug Screen. Data for the sgs1 mgt1 strain (AID 161);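 note: 0% = growth of cultures given vehicle only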; conditions: S. cerevisiae sgs1 mgt1 strain, at 50.0 µM, active compounds read high
# Method in brief: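 Compounds are added to genetically altered yeast, and growth is compared with cultures given vehicle alone to give percent inhibition.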
# [4] = NCI Yeast Anticancer Drug Screen. Data for the cln2 rad14 strain (AID 165);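 note: 0% = growth equal to vehicle treated cultures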; conditions: S. cerevisiae cln2 rad14 strain, at 50.0 µM, active compounds read high
# Method in brief: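 Strain: cln2 rad14 yeast, altered in cell cycle control and DNA damage repair. Read-out: growth inhibition vs vehicle.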
# [5] = NCI Yeast Anticancer Drug Screen. Data for the bub3 strain (AID 167); conditions: S. cerevisiae bub3 mutant strain, at 50.0 µM, active compounds read high
# Method in brief: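 Mutant yeast screening strain plus compound; vehicle-treated cultures serve as the 0% inhibition reference.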
# [6] = NCI Yeast Anticancer Drug Screen. Data for the mlh1 rad18 strain (AID 175); conditions: S. cerevisiae mlh1 rad18 strain growth inhibition; at 50.0 µM; active compounds read high
# Method in brief: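 A repair-deficient yeast strain is exposed to test compound, and growth is scored relative to vehicle-treated controls.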
SMILES,growth inhibition [1],growth inhibition [2],growth inhibition [3],growth inhibition [4],growth inhibition [5],growth inhibition [6]
Cc1ccc(CCl)c(O)c1,-25.7%,-14.6%,-6%,-12.5%,7.1%,
CN1CCN(c2nc(N)c(Br)c(Cl)n2)CC1,-2.85%,3.65%,-14.8%,-1.85%,2.95%,-10.2%
C1=C[N-]c2c3c(ccc2=C1)=CC=C[N-]3.C1=C[N-]c2c3c(ccc2=C1)=CC=C[N-]3.[Cl][Ru][Cl],70.3% (active),28.3%,49%,44.4%,61%,33.8%
CCOC(OC1=C(C#N)CCCC1)C(CC)[Se]c1ccccc1 (stereo not drawn),62.6%,21.3%,50.8%,52%,44.1%,57.8%
Cc1ccc(C2=CCNCC2)cc1,-9.45%,-24.3%,-4.3%,6.75%,-12%,-2.65%
[Cl][Hg][c]1ccccc1N=Nc1ccccc1I,99.2% (active),98.8% (active),99.2% (active),98.8% (active),99.3% (active),99.2% (active)
C[Si](C)(C)C#CC#C[Si](C)(C)C.[Ni].[Ni].[Ni].[Ni].[c-]1[c-][c-][cH-][c-]1.[c-]1[c-][c-][cH-][c-]1.[c-]1[c-][c-][cH-][c-]1.[c-]1[c-][c-][cH-][c-]1,11.7%,5.5%,-5.05%,9.2%,-2.85%,-5.85%
CC(=O)OCCCn1nc(COC(N)=O)c2c1CC(C)CC2=O (stereo not drawn),1%,-11.3%,-8.25%,-4.35%,-14.8%,3.65%
COc1cc(C(CC(C)=O)c2cc3c(cc2OC(C)=O)OCO3)cc(OC)c1OC (stereo not drawn),18.8%,4.4%,-0.9%,-9.1%,10.8%,21.9%
Cc1cc(S(=O)(=O)[O-])ccc1-n1nc(C)[c-](N=Nc2cc(S(=O)(=O)[O-])ccc2C(=O)[O-])c1=O.[Cr+3].[Na+].[OH-] (stereo not drawn),-19.4%,-30.5%,-11.6%,-35.4%,-16.3%,-17.1%
OC(c1ccccc1)C1CCCCN1 (stereo not drawn),-7.95%,-7.2%,9.8%,-12.3%,11.2%,-17.6%
c1ccc(C2(N3CCC4(CC3)OCCO4)CCCCC2)cc1,13%,-2.9%,9.2%,-17.6%,1.35%,6.35%
NCC(O)c1ccc2c(c1)OCO2 (stereo not drawn),-48.8%,-12.7%,-11.3%,-31.4%,-1.4%,-8.65%
COc1cccc(C)c1C1CC2CCCN2O1 (stereo not drawn),16.6%,5.5%,5.95%,9.4%,14.7%,5.3%
O=C(Cc1ccccc1)OCCBr,-8.95%,4.65%,0.95%,15.1%,-16.2%,-2.05%
CP1CC(Br)C(Br)C1 (stereo not drawn),3.6%,-5%,19.9%,-7.05%,6.5%,2.5%
O=C(O)[C@@H](Cl)[C@@H](Cl)C(=O)O,30.7%,-11.4%,22.9%,6.7%,9.55%,17.9%
O=C(OCC1CCCN2CCCCC12)c1cccnc1 (stereo not drawn),7.7%,-10.8%,-28.3%,14.9%,-8.5%,-25.3%
[Cl][Pt][Cl].[NH-]NC(=O)c1ccncc1,8.65%,5.8%,-3.55%,-17.1%,2.35%,-2%
CC12CC[C]([Hg][I])(CC1)C2(C)C,96.5% (active),98.6% (active),99.8% (active),4.3%,74.9% (active),84.8% (active)
O=[N+]([O-])c1cccc(/C=C/c2ccc(S(=O)(=O)F)cc2)c1,97.5% (active),93.8% (active),96.8% (active),93.8% (active),97.2% (active),97.3% (active)
CCCCOS(C)(=O)=O,19.6%,-13.8%,22.4%,5.8%,21.4%,29.4%

SMILES,growth inhibition [1],growth inhibition [2],growth inhibition [3],growth inhibition [4],growth inhibition [5],growth inhibition [6]
CC(C)(C)[SH+]CC[SH+]C(C)(C)C.[C-]#[O+].[C-]#[O+].[C-]#[O+].[C-]#[O+].[Cr],13.6%,-19.1%,-7.25%,-4.4%,3.65%,3.35%
Cc1c([N+](=O)[O-])cc2c(c1[N+](=O)[O-])C(C)(C)CC2(C)C,-18.9%,-22.5%,-9.2%,10.4%,14.8%,-6.3%
COc1cc(C2c3cc4c(cc3C(O)[C@H]3COC(=O)C23)OCO4)cc(OC)c1O (stereo partly drawn),-38.8%,-50.8%,-27.1%,-1.8%,-13.9%,38.6%
CC(CC(C)(C)C)C(=O)Cl (stereo not drawn),7.85%,-2.7%,5.35%,10.9%,4.15%,23.4%
Cc1cc2n[se]nc2cc1C,18.3%,-9.15%,20.6%,6.3%,-6.65%,21.7%
CC(=O)OC1(C(C)=O)CC2(c3ccccc3)OC1(c1ccccc1)c1ccccc12 (stereo not drawn),-0.55%,12.1%,9%,10.2%,-3.9%,7.25%
OCC1C(/C=C/c2ccoc2)ON2CCCC12 (stereo not drawn),-16.6%,-0.5%,-8.05%,26.6%,18.1%,-27.6%
Cc1ccc(O)cc1,-27.4%,24.1%,-22%,-31.2%,1.1%,-30.1%
[CH3][Sb]([CH3])([CH3])([O]C(=O)C(Cl)Cl)[O]C(=O)C(Cl)Cl,10.1%,-7.15%,15.3%,-22.6%,-1.7%,2.9%
Clc1cc[c]([Pb]([Cl])([Cl])[c]2ccc(Cl)cc2)cc1,22.9%,17%,27.9%,52.2%,36.5%,13.7%
CC1CC2CCC1(CO)CN2 (stereo not drawn),-0.45%,2.3%,0.1%,4.65%,0.85%,3.9%
CC1COC(Nc2cccc3c2CCCC3)=N1 (stereo not drawn),-10.1%,-13.7%,-10.6%,-34%,-8.1%,3%
CN(C)CCO,-21.4%,11.5%,4.55%,-1.65%,23.4%,35.4%
O=C(N=[C-]c1ccc[oH+]1)c1cccnc1.O=C(N=[C-]c1ccc[oH+]1)c1cccnc1.[Ni+2],-24.7%,-34.5%,-3.4%,-25.4%,-31.8%,5.65%
O=NNc1ncc(Cl)cc1Cl,4.9%,-23.8%,-6.05%,-4.7%,14.2%,8.65%
CCOP(=S)(OCC)OP(=O)(CC)CC,3.1%,-10.1%,-1.7%,4.4%,9.2%,-2.55%
CCOC(=O)C(Br)C(C)C (stereo not drawn),24.1%,12%,16.1%,24.6%,7.6%,10.5%
O=NN1CCOCC1,-36.5%,11.1%,14.8%,-15.7%,-1.6%,31.1%
CCCCN1COC2CCCCC21 (stereo not drawn),20.6%,-13.2%,-43.2%,-12.6%,-44.4%,-32.9%
Cn1cnc([N+](=O)[O-])c1C(=O)O,7.9%,25.1%,20.4%,-13.2%,-17.9%,6.55%
Clc1ccc(C2ON2c2ccccc2)cc1 (stereo not drawn) (tested in a mixture with another compound),3.1%,14.6%,16.2%,4.45%,-8.4%,18.2%
CCOP(=O)(OCC)/C(C#N)=C/c1cc(O)ccc1O,-34.2%,-35.1%,-51.9%,-10.2%,-47.9%,-45.8%
